Assay results taken from the supplement of paper PMC11732987, “Enantioselective OTUD7B fragment discovery through chemoproteomics screening and high-throughput optimisation” (Communications Chemistry, 2025).

Tests used:
Assay in all cases: log2 ratio of Biotin-Ahx-Ub-VS probe labelling (fragment/DMSO); higher = less target engagement (more negative = stronger competition), active = hit call of the paper (q ≤ 0.05, log2 ratio ≤ -1)
Conditions in all cases: compound concentration: 200 uM; treatment time: 3 h
USP34 = USP34 (UniProt Q70CQ2)
Chain of USP34 (Q70CQ2 whole entry, the tested form may be a part): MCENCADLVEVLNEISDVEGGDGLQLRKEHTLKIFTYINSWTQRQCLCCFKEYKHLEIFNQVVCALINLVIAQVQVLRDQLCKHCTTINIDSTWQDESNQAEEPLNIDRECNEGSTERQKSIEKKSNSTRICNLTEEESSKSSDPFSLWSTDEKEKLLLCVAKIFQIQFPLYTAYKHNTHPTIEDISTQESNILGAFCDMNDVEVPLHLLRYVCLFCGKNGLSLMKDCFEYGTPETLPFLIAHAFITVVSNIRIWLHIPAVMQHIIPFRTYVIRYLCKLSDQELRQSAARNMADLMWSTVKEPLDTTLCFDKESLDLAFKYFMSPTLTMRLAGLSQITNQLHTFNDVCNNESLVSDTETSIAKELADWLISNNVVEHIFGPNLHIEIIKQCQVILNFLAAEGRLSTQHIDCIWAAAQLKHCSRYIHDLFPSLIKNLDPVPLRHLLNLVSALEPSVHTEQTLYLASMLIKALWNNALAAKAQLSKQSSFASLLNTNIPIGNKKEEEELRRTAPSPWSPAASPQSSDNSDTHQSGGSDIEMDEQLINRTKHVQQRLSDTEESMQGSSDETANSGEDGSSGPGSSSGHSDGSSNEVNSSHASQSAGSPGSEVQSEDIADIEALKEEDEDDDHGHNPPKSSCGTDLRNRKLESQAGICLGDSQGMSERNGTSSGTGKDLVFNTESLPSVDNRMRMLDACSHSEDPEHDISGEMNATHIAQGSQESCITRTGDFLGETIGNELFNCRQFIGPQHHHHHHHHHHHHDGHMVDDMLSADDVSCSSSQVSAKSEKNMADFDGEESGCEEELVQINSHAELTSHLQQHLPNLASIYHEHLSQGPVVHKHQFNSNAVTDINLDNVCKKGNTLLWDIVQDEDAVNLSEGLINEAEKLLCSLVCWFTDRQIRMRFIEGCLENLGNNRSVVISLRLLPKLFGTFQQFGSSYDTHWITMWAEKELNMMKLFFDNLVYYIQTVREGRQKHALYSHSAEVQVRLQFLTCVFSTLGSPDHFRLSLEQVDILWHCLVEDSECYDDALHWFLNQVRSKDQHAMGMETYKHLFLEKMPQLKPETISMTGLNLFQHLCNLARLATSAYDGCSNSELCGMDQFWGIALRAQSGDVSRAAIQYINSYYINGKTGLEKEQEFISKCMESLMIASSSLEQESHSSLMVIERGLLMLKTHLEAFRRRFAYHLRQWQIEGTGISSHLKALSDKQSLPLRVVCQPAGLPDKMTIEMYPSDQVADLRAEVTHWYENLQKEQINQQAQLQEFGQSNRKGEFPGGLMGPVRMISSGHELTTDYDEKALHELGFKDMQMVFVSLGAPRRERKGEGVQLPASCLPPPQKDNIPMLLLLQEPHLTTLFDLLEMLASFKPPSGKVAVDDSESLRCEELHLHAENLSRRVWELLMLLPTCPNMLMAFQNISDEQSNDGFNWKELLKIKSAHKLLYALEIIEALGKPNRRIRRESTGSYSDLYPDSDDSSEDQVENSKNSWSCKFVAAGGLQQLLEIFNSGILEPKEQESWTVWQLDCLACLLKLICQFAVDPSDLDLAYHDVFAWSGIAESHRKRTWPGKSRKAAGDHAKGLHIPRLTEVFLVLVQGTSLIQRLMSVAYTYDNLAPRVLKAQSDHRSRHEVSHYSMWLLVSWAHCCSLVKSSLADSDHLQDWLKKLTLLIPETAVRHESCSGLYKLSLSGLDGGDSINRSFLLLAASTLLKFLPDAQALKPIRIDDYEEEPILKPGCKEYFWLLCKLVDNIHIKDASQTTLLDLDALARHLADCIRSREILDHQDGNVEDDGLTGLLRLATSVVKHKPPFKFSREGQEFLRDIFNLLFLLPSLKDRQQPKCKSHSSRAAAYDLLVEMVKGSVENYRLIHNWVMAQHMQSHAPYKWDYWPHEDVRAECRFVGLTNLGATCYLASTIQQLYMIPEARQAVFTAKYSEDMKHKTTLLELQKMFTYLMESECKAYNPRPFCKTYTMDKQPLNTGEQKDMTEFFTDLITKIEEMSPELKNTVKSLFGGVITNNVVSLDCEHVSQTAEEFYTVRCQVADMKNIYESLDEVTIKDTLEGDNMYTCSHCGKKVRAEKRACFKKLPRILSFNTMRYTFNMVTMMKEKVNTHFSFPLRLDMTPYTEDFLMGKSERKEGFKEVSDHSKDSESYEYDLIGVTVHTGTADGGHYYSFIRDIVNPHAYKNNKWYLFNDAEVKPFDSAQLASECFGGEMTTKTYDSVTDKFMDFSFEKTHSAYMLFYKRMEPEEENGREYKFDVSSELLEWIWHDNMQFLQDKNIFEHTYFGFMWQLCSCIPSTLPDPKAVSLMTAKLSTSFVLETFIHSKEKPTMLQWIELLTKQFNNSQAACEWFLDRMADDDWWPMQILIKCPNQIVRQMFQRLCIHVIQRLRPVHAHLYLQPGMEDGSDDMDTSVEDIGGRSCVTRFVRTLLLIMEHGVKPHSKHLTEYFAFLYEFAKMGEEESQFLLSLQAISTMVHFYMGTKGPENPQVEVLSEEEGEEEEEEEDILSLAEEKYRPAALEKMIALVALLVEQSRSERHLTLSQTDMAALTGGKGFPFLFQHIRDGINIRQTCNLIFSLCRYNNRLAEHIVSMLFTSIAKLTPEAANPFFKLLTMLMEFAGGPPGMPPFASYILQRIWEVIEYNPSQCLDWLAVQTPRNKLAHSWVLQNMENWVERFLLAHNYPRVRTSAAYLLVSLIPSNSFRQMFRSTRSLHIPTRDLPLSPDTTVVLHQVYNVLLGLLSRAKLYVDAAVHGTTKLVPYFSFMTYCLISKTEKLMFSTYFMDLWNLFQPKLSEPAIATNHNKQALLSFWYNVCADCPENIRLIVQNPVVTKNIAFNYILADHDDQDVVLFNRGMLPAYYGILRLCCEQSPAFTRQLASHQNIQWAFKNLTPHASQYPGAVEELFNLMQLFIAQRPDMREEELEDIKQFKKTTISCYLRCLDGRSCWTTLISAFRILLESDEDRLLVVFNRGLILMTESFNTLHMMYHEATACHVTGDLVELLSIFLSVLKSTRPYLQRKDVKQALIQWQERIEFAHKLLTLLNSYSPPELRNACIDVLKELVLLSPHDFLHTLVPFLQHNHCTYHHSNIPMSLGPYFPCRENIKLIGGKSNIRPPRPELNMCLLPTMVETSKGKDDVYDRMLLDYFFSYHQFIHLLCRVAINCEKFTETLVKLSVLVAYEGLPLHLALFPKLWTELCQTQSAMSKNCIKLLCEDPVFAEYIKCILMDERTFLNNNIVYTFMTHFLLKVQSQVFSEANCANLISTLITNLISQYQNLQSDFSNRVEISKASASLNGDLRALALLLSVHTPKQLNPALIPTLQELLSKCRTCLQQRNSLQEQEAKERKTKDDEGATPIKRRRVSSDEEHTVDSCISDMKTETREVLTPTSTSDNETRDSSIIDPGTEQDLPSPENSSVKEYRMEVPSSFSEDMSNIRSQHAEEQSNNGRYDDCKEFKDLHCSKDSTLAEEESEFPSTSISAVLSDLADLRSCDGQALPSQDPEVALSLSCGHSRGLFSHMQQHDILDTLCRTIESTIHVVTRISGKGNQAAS
Summary of the method: (§1)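 Triplicate samples of HEK293T lysate, 495 µg each, received fragment at 200 µM or vehicle for 3 h, followed by Biotin-Ahx-Ub-VS (0.5 µM final) for 1 h. After NeutrAvidin enrichment of labelled DUBs and LysC/trypsin digestion, peptides were run by diaPASEF LC-MS/MS. The values are average log2 fragment/vehicle ratios from global-median-normalised Spectronaut label-free quantities, tested by unpaired t-test on proteins having ≥2 unique peptides.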

USP36 = target: T1, USP36 (UniProt Q9P275)
T1 sequence (whole entry): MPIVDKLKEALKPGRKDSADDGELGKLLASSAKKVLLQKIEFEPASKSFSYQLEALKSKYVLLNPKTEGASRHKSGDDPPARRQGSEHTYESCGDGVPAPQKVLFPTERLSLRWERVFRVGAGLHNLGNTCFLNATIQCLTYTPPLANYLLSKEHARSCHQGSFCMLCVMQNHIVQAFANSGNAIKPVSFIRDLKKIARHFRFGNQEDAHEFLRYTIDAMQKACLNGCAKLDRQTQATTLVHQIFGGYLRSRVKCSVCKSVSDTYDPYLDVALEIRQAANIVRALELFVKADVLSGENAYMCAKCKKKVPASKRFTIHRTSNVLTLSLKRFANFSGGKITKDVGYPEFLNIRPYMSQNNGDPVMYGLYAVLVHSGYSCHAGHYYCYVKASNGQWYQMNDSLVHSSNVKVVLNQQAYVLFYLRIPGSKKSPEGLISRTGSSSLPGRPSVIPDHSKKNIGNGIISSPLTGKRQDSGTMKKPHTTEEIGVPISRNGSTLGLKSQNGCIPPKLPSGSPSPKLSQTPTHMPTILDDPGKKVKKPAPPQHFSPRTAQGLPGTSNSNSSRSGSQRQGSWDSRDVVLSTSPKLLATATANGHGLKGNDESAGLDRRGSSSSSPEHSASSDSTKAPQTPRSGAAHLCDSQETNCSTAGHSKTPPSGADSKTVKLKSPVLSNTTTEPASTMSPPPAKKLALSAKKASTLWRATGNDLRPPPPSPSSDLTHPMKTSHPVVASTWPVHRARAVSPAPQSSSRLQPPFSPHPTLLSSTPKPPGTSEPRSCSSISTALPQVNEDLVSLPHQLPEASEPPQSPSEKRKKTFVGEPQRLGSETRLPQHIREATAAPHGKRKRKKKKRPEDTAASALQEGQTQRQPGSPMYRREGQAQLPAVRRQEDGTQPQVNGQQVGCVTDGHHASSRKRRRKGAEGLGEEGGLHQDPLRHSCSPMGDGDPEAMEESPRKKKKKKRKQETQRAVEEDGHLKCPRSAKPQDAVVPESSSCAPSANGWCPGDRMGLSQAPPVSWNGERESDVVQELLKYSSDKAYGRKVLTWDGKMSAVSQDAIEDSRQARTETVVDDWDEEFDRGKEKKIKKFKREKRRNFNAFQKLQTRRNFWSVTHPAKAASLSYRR
Summary of the method: as §1

USP38 = target: T2, USP38 (UniProt Q8NB14)
T2 sequence (whole entry): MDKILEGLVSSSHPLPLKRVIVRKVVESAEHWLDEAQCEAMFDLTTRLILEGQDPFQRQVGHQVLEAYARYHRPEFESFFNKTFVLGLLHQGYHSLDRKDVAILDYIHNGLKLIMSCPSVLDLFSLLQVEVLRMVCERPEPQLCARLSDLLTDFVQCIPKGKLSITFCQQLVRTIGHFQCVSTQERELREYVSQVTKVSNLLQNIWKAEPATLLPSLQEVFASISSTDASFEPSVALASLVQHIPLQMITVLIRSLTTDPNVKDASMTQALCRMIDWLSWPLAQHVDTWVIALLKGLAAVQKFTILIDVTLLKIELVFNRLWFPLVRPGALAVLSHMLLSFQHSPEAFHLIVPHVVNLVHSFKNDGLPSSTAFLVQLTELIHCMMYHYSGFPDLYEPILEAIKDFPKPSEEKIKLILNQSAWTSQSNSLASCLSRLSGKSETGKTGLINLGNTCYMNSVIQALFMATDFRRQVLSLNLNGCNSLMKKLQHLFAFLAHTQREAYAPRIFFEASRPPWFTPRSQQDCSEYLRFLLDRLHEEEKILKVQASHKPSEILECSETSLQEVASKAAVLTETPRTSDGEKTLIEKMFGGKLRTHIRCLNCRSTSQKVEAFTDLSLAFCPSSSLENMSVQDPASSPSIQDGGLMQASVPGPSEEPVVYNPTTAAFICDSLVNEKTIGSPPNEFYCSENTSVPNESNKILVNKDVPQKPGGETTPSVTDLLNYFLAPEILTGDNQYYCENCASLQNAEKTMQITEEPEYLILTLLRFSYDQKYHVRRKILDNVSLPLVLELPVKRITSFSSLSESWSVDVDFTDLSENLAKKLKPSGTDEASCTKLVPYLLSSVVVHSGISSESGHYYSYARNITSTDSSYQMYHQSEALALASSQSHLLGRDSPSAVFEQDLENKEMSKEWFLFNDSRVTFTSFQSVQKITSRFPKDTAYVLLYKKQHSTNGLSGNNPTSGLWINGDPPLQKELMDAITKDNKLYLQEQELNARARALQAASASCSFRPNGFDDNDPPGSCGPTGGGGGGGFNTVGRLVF
Summary of the method: as §1

USP39 = target: T3, USP39 (UniProt Q53GS9)
T3 sequence (whole entry): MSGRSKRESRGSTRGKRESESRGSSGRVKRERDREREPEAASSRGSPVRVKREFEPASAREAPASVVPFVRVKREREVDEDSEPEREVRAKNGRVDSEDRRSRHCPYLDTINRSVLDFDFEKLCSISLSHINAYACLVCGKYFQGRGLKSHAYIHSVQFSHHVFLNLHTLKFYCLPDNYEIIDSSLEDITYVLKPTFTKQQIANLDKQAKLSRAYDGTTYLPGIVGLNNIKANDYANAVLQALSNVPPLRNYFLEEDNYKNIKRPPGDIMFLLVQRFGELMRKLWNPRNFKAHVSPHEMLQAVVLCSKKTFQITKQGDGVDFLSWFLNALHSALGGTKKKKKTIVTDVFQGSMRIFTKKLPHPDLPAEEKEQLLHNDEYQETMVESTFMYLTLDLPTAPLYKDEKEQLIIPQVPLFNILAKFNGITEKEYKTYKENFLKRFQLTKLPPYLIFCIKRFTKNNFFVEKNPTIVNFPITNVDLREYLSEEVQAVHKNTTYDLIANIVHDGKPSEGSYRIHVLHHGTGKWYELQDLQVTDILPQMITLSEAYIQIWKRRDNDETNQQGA
Summary of the method: as §1

USP4 = target: T4, USP4 (UniProt Q13107)
T4 sequence (whole entry): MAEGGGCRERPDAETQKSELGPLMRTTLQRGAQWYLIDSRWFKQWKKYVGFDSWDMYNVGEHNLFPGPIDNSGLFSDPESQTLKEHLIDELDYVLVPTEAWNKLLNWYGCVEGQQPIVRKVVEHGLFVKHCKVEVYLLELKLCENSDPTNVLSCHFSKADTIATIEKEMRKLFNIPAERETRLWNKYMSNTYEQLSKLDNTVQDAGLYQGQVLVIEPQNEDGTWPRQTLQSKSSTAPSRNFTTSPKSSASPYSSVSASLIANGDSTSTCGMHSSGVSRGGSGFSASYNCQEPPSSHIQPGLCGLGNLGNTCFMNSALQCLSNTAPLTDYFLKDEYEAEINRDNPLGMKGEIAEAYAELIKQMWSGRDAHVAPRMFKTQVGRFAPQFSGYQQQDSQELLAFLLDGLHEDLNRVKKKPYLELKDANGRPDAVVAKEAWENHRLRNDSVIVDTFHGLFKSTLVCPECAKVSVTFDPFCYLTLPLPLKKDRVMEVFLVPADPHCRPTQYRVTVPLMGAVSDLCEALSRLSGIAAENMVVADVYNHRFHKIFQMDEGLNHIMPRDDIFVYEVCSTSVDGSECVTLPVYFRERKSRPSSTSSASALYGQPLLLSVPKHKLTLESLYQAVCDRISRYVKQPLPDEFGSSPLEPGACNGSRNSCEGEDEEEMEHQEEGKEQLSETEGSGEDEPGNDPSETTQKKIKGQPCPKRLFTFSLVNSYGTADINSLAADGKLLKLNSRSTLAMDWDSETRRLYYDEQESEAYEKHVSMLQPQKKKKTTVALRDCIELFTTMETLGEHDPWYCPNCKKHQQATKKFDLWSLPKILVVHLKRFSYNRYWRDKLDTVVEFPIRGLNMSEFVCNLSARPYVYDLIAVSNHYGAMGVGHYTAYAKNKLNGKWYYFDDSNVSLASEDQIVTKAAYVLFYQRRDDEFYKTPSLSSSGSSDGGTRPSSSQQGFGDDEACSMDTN
Summary of the method: as §1

Measured: log2 ratio of Biotin-Ahx-Ub-VS probe labelling

Cl.O=C(CCl)NCCN1CCc2ccccc21
inactive: USP34 -0.536 | USP36 -0.231 | USP38 -0.723 | USP39 0.178 | USP4 -0.666
